The panel holds about 83,000 compounds, 20% with a hit somewhere; the sample as a whole holds those more often.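 Single-dose data. Exposure time 48 hours. Values below 10 considered active.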 A number with no mark means an inactive call. Calls of active or inactive are those of the source.

Common to all, as to experiment: NCI-60 one-dose screen, 48 h (100 = growth as untreated, 0 = no growth, -100 = all killed)
Conditions in all cases: 10 µM unless noted

For assay [1], the system named is DU-145 prostate.
The test system of assay [2] is K-562 leukemia.
The subject of assay [3] is MALME-3M melanoma.
In assay [4] the test system is MDA-MB-231 breast.
Assay [5] deals with RXF 393 renal.
Assay [6] relates to SF-268 CNS.
The test system of assay [7] is SF-295 CNS.
Assay [8] relates to SF-539 CNS.
Assay [9] concerns UACC-257 melanoma.
For assay [10], the system named is M14 melanoma.
The subject of assay [11] is HCT-15 colon.
The subject of assay [12] is HT29 colon.
Assay [13] has as its system SNB-75 CNS.
The test system of assay [14] is SNB-19 CNS.
The test system of assay [15] is U251 CNS.
In assay [16] the test system is PC-3 prostate.
Assay [17] relates to SK-MEL-5 melanoma.
The subject of assay [18] is LOX IMVI melanoma.
For assay [19], the system named is SK-MEL-28 melanoma.
Assay [20] has as its system UACC-62 melanoma.

Take `CN1CCN(c2ccc(OC(F)(F)F)c(Nc3ncc4c(n3)-c3c(c(C(N)=O)nn3CCO)CC4)c2)CC1`: the growth is 10.2% in assay [1]; 8.71% (active) in [2]; 83.6% in assay [3]; 32.1% in [4]; 32.9% in [5]; 35.6% in assay [6]. For the same molecule, the growth in [7] was 33.4%; in assay [8] it was 3.87% (active); in assay [9], 47.6%; in [10] it was 10.2%; in assay [11], 10.7%; in [12], 10.3%. Also, the growth in assay [13] was 7.72% (active); in assay [14], 23.4%; in assay [15], 25.4%; in assay [16] it was 36.8%; in [17], 23.4%; in [18], 25.6%. Besides, the growth in assay [19] is 88.7%.

With `Cn1ncc(Cl)c1-c1cc(C(=O)N[C@H](CN)Cc2ccc(F)c(F)c2)oc1Cl`, the growth in [1] was 19.1%; in assay [2] it was -32.7% (active); in assay [3], -78.6% (active); in assay [4], -43.8% (active); in [5], -52.6% (active); in [6], 23.1%. Besides, the growth in assay [7] is -65.8% (active); in assay [8], -75.1% (active); in assay [9], -89.4% (active); in [10] it was -78.5% (active); in assay [11] it was 6.57% (active); in assay [12], -11.7% (active). Moreover, the growth in assay [13] is -86.4% (active); in [14], 2.29% (active); in assay [15], -86.5% (active); in [16], -25% (active); in assay [17], -96.2% (active); in assay [18] it was -88.8% (active). Besides, the growth in assay [19] is -77.1% (active).

In the case of `COc1ccc(/C(C)=C(\c2ccc(Cl)cc2)c2ccc(OCCN3CCCCCC3)cc2)cc1`, the growth in assay [1] is 70.1%; in [2], 10.4%; in assay [3], 51.9%; in [4] it was 57.4%; in [5], 69.5%; in assay [6] it was 72.3%. For the same molecule, the growth in [7] was 54.6%; in assay [8] it was 56.8%; in assay [9] it was 58.3%; in [10], 60%; in assay [11], 26.6%; in assay [12], 8.63% (active). Further, the growth was 74.4% in [13]; 64.7% in [14]; 42.3% in assay [15]; 45.3% in [16]; 48.3% in assay [17]; 67.8% in assay [20]. Besides, the growth in assay [19] is 71.6%.

Consider `Cn1cnc(-c2cc3nccc(Oc4ccc(NC(=S)NC(=O)Cc5ccccc5)cc4F)c3s2)c1`, for which the growth in [1] was 104%; in assay [2], 6.69% (active); in [3], 86.3%; in assay [4], 81.2%; in assay [5], 87.1%; in [6] it was 84.3%. The growth in assay [7] is 52.5%; in assay [8], 58.7%; in assay [9] it was 60.5%; in assay [10], 96.5%; in assay [11], 85.3%; in assay [12], 62.6%. The growth was 78.6% in assay [13]; 96.6% in [14]; 79.7% in assay [15]; 81.3% in assay [16]; 76.7% in assay [17]; 94.5% in assay [18]. For the same molecule, the growth in [19] is 98.3%.

Take `Cc1ccc(NC(=O)c2ccc(CN3CC[C@H](N(C)C)C3)c(C(F)(F)F)c2)cc1Nc1nccc(-c2cncnc2)n1`: the growth was 30.6% in [1]; -19.6% (active) in assay [2]; -79.2% (active) in assay [3]; -34.5% (active) in [4]; -20.2% (active) in [5]; 17.1% in assay [6]. Also, the growth in assay [7] was -43.9% (active); in assay [8] it was -89.6% (active); in assay [9], -74.7% (active); in assay [10], -61% (active); in assay [11], 8.37% (active); in [12] it was -47.3% (active). For the same molecule, the growth in assay [13] was -85.9% (active); in assay [14] it was 19.6%; in assay [15], -36% (active); in [16], 10.9%; in assay [17] it was -96.6% (active); in assay [20], -63.5% (active). Also, the growth in assay [19] was -77.8% (active).

As for `Cc1ccc(NC(=O)c2ccc(CN3CCN(C)CC3)cc2)cc1Nc1nc(-c2cccnc2)cs1`, the growth in assay [1] was 76.5%; in [2], 3.08% (active); in assay [3], -9.2% (active); in [4], 33.8%; in assay [5], 32.9%; in assay [6] it was 70.8%. The growth in assay [7] was 3.18% (active); in assay [8], -81.5% (active); in [9], 17%; in assay [10], 35.5%; in assay [11] it was 16.1%; in assay [12] it was 6.04% (active). Further, the growth in assay [13] is 64.8%; in assay [14], 46.3%; in assay [15] it was 6.69% (active); in assay [16] it was 35.9%; in [17], -0.29% (active); in assay [20], 58.4%. Also, the growth in [19] is -10.3% (active).

In the case of `Cn1ccnc1C(=O)/C=C/c1ccc(CC(=O)Nc2ccc(C(F)(F)F)cc2)cc1`, the growth was 7.72% (active) in assay [1]; 6.29% (active) in [2]; 77.5% in assay [3]; 8.95% (active) in assay [4]; -1.43% (active) in [5]; 16.4% in [6]. In addition, the growth in assay [7] was 7.9% (active); in [8] it was -36.8% (active); in assay [9], 77.9%; in assay [10], 21.3%; in [11], -18.7% (active); in assay [12], -2.78% (active). For the same molecule, the growth is 0.358% (active) in assay [13]; 4.97% (active) in [14]; -20% (active) in [15]; 13.8% in assay [16]; 56.9% in assay [17]; -49.4% (active) in assay [18]. Further, the growth in assay [19] is 77.8%.
